The source made the active and inactive calls. How the source made its calls: active means hit-call score of the fitted dose curve at least 0.9, where 1 is the maximum; inactive means score below 0.9.

The values that follow come from PubChem BioAssay (EPA / NIEHS).

Experiment [1] can be described thus: ATG_CRE_CIS: Attagene CIS-FACTORIAL HepG2 Assay for human cAMP Responsive Element (CRE) binding protein 3 (AID 2282926). To be noted: HepG2 CRE cis-reporter, Attagene multiplexed mRNA; actives raise or lower the signal. In outline:
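Cells carrying cis-regulated reporter constructs respond through their own endogenous factors. After 24 h treatment, RNA is reverse-transcribed, amplified, labelled and sized by capillary electrophoresis; up- and down-regulation are both scored against vehicle.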

In experiment [2] the target is CCAAT/enhancer-binding protein beta (Homo sapiens) (UniProt P17676). As to the kind of experiment: ATG_C_EBP_CIS: Attagene CIS-FACTORIAL HepG2 Assay for human CCAAT/Enhancer Binding Protein (C/EBP) beta (AID 2282927). To be noted: HepG2 Attagene cis-factorial transcription factor reporter; actives raise or lower the signal. In outline: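 Endogenous C/EBPb-driven reporter transcripts measured in transfected human HepG2 cells at 24 h via RT-PCR and capillary electrophoresis of labelled fragments. Activity fitted in both directions relative to DMSO baseline.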

Experiment [3] in a line: ATG_CMV_CIS: Attagene CIS-FACTORIAL HepG2 Assay for human CMV (Internal Marker) (AID 2282928).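 Further: endpoint acts as a background internal control marker rather than a target.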 To be noted: HepG2 CMV promoter reporter, transcription factor profiling; actives raise or lower the signal. The essentials:
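Readout: fluorescent reporter cDNA fragments separated by capillary electrophoresis after RT-PCR and HpaI cut. Cells: HepG2 carrying transfected cis-promoter reporter constructs, dosed 24 h. Endpoint serves as background internal-marker control, fit bidirectionally versus DMSO.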

Experiment [4] addresses Aryl hydrocarbon receptor (Homo sapiens) (UniProt P35869). Description: ATG_Ahr_CIS: Attagene CIS-FACTORIAL HepG2 Assay for human Aryl Hydrocarbon Receptor (Ahr) (AID 2282930). To be noted: HepG2 AhR cis-factorial reporter transcription; actives raise or lower the signal. In outline:
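Reporter mRNA levels, quantified by RT-PCR and fluorescent capillary electrophoresis, reflect endogenous AhR transcriptional activity in HepG2 cells carrying transfected cis-promoter reporter constructs. Readout at 24 h post-dose; gain or loss fitted against DMSO baseline.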

A short description of experiment [5]: ATG_AP_1_CIS: Attagene CIS-FACTORIAL HepG2 Assay for human Activator Protein 1 (AP-1) (AID 2282931). To be noted: HepG2 Attagene cis-factorial AP-1 reporter mRNA; actives raise or lower the signal. The essentials:
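Multiplexed HepG2 reporter assay, 24 h dosing. mRNA induction detected by RT-PCR plus capillary electrophoresis. Activity fitted in both directions against DMSO.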

Experiment [6] in a line: ATG_AP_2_CIS: Attagene CIS-FACTORIAL HepG2 Assay for human Activator Protein 2 (AP-2) (AID 2282932). Conditions: HepG2 AP-2 cis-reporter, Attagene transcription factor profiling; actives raise or lower the signal. In outline:
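Endogenous transcription factor activity is reported through transfected multiplex reporter constructs in HepG2, after 24 h of compound exposure. Transcripts were quantified by RT-PCR and capillary electrophoresis of fluorescent fragments. Bidirectional fit against DMSO.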

Experiment [7] can be described thus: ATG_BRE_CIS: Attagene CIS-FACTORIAL HepG2 Assay for human Bone Morphogenetic Protein (BMP) Response Element (BRE) (AID 2282933). To be noted: HepG2 BMP response element reporter, Attagene transcription factor profiling; actives raise or lower the signal. The essentials: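 After a 24 h chemical treatment, transiently transfected HepG2 cells were lysed for RNA; reporter transcripts were quantified by fluorescent RT-PCR and capillary electrophoresis, normalised to DMSO.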

For experiment [8], the target named is Retinoic acid receptor alpha (Homo sapiens) (UniProt P10276). As to the kind of experiment: ATG_DR5_RAR_CIS: Attagene CIS-FACTORIAL HepG2 Assay for human Retinoic Acid Receptor Alpha (RARE), DR5 submotif (AID 2282934).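 On AC50: reporter responds to endogenous RAR alpha beta and gamma in HepG2 not RARA alone.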 Conditions: HepG2 Attagene cis-factorial RARE DR5 reporter, mRNA; actives raise or lower the signal. The essentials: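 Reporter transcripts from a DR5-regulated unit, measured via RT-PCR plus capillary electrophoresis, reflect endogenous RAR activity in transiently transfected human HepG2 liver cells. Exposure lasted 24 h; gain or loss of signal scored against DMSO.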

Experiment [9] can be described thus: ATG_DR4_LXR_CIS: Attagene CIS-FACTORIAL HepG2 Assay for human Liver X Receptor (LXR), DR4 submotif (AID 2282929). Conditions: HepG2 Attagene DR4 cis-reporter, mRNA transcription; actives raise or lower the signal. The essentials:
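Fluorescence intensity of labelled reporter cDNA fragments, separated by capillary electrophoresis, gives the signal. HepG2 cells bearing cis-regulated reporter constructs were treated 24 h; activity fitted bidirectionally relative to DMSO negative control.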

Aryl hydrocarbon receptor (Homo sapiens), sequence (P35869 whole entry, looked up): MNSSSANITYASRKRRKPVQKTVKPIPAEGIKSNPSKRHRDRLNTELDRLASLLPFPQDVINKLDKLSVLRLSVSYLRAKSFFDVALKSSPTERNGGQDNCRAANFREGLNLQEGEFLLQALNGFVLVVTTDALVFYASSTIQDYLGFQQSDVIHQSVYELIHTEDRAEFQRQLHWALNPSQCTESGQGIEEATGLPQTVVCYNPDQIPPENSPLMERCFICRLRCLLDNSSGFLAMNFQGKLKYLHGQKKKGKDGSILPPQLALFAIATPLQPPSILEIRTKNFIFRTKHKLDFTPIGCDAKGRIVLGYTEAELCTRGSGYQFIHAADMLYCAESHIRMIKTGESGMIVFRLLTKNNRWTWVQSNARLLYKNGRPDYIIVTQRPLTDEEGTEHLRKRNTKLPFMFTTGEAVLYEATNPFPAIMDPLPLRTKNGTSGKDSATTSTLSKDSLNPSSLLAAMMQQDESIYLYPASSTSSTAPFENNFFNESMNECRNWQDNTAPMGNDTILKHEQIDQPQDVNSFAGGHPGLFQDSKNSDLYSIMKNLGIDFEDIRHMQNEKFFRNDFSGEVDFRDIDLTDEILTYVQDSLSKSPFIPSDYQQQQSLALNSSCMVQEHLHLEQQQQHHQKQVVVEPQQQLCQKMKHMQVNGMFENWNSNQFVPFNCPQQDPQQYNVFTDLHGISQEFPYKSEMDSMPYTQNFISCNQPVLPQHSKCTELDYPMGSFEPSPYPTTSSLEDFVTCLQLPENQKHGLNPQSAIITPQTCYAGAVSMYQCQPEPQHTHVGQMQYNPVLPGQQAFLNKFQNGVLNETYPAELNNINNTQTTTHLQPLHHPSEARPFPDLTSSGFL
Retinoic acid receptor alpha (Homo sapiens), sequence (P10276 whole entry, looked up): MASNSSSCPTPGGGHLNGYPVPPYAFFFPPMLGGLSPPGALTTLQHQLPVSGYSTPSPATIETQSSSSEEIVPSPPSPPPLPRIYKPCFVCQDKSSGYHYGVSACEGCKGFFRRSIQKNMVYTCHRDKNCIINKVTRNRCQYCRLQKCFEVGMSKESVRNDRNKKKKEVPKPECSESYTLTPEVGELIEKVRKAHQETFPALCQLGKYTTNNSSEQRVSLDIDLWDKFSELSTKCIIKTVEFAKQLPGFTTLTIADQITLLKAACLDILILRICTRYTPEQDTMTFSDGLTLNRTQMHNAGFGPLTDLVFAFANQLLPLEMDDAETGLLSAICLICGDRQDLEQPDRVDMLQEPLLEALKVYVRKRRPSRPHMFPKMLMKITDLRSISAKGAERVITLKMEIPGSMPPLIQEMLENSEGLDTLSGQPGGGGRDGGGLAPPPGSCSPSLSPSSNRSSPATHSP
CCAAT/enhancer-binding protein beta (Homo sapiens), sequence (P17676 whole entry, looked up, the tested form may be a part): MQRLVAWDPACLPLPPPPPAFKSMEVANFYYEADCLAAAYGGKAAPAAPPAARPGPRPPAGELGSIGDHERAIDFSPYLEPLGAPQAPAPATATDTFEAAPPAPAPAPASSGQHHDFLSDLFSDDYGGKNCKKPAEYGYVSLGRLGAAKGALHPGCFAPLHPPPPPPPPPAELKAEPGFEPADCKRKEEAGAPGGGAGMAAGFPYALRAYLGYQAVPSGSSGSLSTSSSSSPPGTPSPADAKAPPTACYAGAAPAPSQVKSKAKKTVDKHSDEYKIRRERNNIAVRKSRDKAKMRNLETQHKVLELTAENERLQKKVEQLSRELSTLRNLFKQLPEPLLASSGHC

For `CCOC(=O)C=Cc1ccccc1`, the result in experiment [1], in [2], in [3], in [4], in experiment [5] and in experiment [6] was inactive. In addition, the compound was classed as inactive in experiment [7] and in experiment [8].
On to `CCCCCCCCCCCCOCCOS(=O)(=O)O`, for which the result in experiment [1], in [2], in experiment [3], in [4], in [5] and in experiment [6] was inactive. Moreover, the compound was classed as inactive in experiment [7] and in experiment [8].
For `c1ccc2c(c1)-c1ccc3ccc4cccc5cc-2c1c3c45`, the call in experiment [1], in experiment [2], in experiment [9], in [5], in experiment [6] and in experiment [7] was inactive. The AC50 (as a rule, the concentration at which the activity in the assay is half-maximal) in experiment [4] was 0.543 µM (active).
Take `NC(=O)c1cccnc1`: the outcome in experiment [1], in [2], in [3], in experiment [5], in experiment [6] and in experiment [7] was inactive. In experiment [4], the AC50 is 29 µM (active).
As for `C=CCOCC(O)CO` (stereo unspecified), the compound was classed as inactive in [1], in experiment [3], in experiment [4], in experiment [5], in [6] and in experiment [7]. Besides, the AC50 in experiment [2] was 100 µM (active).
For `O=c1cc(-c2ccc(O)cc2)oc2cc(O)cc(O)c12`, the figures for the AC50 in [1], in experiment [2] and in [3] were 26 µM (active), 16.8 µM (active) and 6.31 µM (active), respectively. The compound was classed as inactive in experiment [4], in [6], in experiment [7] and in experiment [8].
On to `Nc1ccc(O)c(N)c1`, for which the compound was classed as inactive in experiment [1], in experiment [2], in experiment [3], in [5], in [6] and in experiment [8]. The AC50 is 14.5 µM (active) in [4] and 42.2 µM (active) in experiment [7].
Take `CCCCCCCCOC(=O)c1ccc(O)cc1`: the result in experiment [1], in experiment [2], in experiment [3], in experiment [9], in experiment [6] and in [7] was inactive. In addition, the compound was classed as inactive in [8].
With `CN(C)C(=O)Nc1ccccc1`, the outcome in [1], in [2], in [3], in [4], in experiment [5] and in experiment [6] was inactive. The call in experiment [7] and in experiment [8] was inactive.
Regarding `CCCCCCCCOC(C)=O`, the compound was classed as inactive in experiment [1], in [2], in experiment [3], in [4], in experiment [5] and in experiment [6]. Moreover, the compound was called inactive in [7] and in experiment [8].
With `CC(=O)CC(=O)N(C)C`, the call in [1], in experiment [2], in [3], in [5], in [6] and in experiment [7] was inactive.
For `CC(C)COC(=O)c1ccccc1O`, the compound was called inactive in experiment [1], in [2], in experiment [3], in experiment [5], in experiment [6] and in experiment [7].
As for `c1ccc(OCCOc2ccccc2)cc1`, the compound was classed as inactive in [1], in experiment [2], in [3], in [5], in experiment [6] and in experiment [7]. Further, the AC50 in experiment [4] was 0.142 µM (active).
Take `NS(=O)(=O)c1cc(C(=O)O)c(NCc2ccco2)cc1Cl`: the result in [1], in experiment [2], in experiment [3], in experiment [4], in experiment [6] and in [7] was inactive. Moreover, in experiment [8], the call was inactive.
As for `CC(=O)c1ccc(C)cc1`, the compound was classed as inactive in experiment [1], in experiment [2], in experiment [3], in experiment [4], in [5] and in experiment [6]. Besides, in [7], the compound was classed as inactive.
Turning to `CC1(C)CC(=O)CC(C)(C)N1`, the result in experiment [1], in [2], in experiment [3], in experiment [4], in experiment [5] and in experiment [6] was inactive. For the same compound, the compound was called inactive in experiment [7].
Regarding `CN(C)CCC=C1c2ccccc2CCc2ccccc21`, the AC50 in experiment [1] was 33.4 µM (active); in [5], 61.2 µM (active). The outcome in [2], in [3], in [4], in [6] and in experiment [7] was inactive.
`CCCCCCCCOS(=O)(=O)O`: the call in [1], in experiment [2], in experiment [3], in experiment [4], in experiment [5] and in experiment [6] was inactive. For the same compound, in experiment [7], the compound was classed as inactive.
For the compound `O=C(C=Cc1ccccc1)OCCCc1ccccc1`, the compound was called inactive in experiment [1], in [2], in experiment [3], in experiment [9], in experiment [6] and in experiment [7]. Moreover, in experiment [8], the result was inactive.
Turning to `CCCCC/C=C\C=C\C(=O)OCC`, the figures for the AC50 in experiment [1], in experiment [3] and in experiment [8] were 58.8 µM (active), 123 µM (active) and 28.3 µM (active), respectively. Moreover, the outcome in [2], in [6] and in experiment [7] was inactive.
For the compound `C=CC(O)CCCCC` (stereo unspecified), the outcome in experiment [1], in experiment [2], in experiment [3], in experiment [4], in [5] and in experiment [6] was inactive. For the same compound, the call in experiment [7] was inactive.
For the compound `CC(=O)OCC=C(C)CCC=C(C)CCC=C(C)C`, the outcome in [1], in experiment [2], in [7] and in experiment [8] was inactive. Also, the results for the AC50 in experiment [3], in experiment [9] and in [6] were 63.2 µM (active), 33.4 µM (active) and 145 µM (active), respectively.
Turning to `CC(C)=CCCC(C)=CC(=O)O`, the call in experiment [1], in experiment [2], in experiment [3], in [4], in experiment [5] and in experiment [6] was inactive. Besides, the outcome in [7] was inactive.
In the case of `CCC(C)COC(=O)CC(C)C` (stereo unspecified), the compound was called inactive in experiment [1], in [2], in experiment [9], in experiment [4], in [5] and in experiment [6]. For the same compound, the compound was called inactive in [7] and in experiment [8].
On to `NC(=O)c1cnccn1`, for which the outcome in experiment [1], in [2], in experiment [4], in [5], in experiment [6] and in [7] was inactive.
`c1ccc2scnc2c1`: the result in experiment [1], in [2], in [9], in experiment [6], in [7] and in experiment [8] was inactive. Moreover, the AC50 in experiment [4] was 50.8 µM (active).
For the compound `CCCO[Si](OCCC)(OCCC)OCCC`, the compound was classed as inactive in experiment [1], in experiment [2], in experiment [9], in experiment [4], in experiment [5] and in experiment [6]. Further, the compound was classed as inactive in [7].
Regarding `C[C@H](CCC(=O)O)[C@H]1CC[C@H]2[C@@H]3CC[C@@H]4C[C@H](O)CC[C@]4(C)[C@H]3CC[C@]12C`, the result in experiment [1] and in [5] was inactive. Further, the AC50 in experiment [2] was 62.7 µM (active); in [9] it was 29.4 µM (active); in [4], 62.7 µM (active); in experiment [6], 168 µM (active); in [7] it was 165 µM (active).
Take `CC1(C)[C@H](C=C(Cl)Cl)[C@H]1C(=O)OCc1cccc(Oc2ccccc2)c1`: the result in experiment [1], in [2], in experiment [9], in [4], in experiment [6] and in [7] was inactive.
As for `CC(=O)c1cccnc1`, the outcome in experiment [2], in experiment [3], in experiment [9], in [4], in experiment [5] and in experiment [6] was inactive. The call in experiment [7] was inactive.
